About 9,100 (2.8%) of roughly 320,000 compounds were called active. Entries that show only a call come without a potency. About 3% were inconclusive and are not listed. Calls follow the shape of the dose curve; as a rule, active = well fitted activation curve with a large enough effect; inconclusive = small, poorly fitted or top-dose-only effect; inactive = no such curve, though single readings can be large or run the other way. For the sample, actives were picked, then their nearest neighbours and some compounds at random.
Potency is read from the fitted curve at half-maximal effect.

This experiment is described as follows: qHTS Assay for Rab9 Promoter Activators. Also: nearly all actives have a fitted effect of over 60% in size. The conditions noted are these: Huh7 Rab9 promoter-luciferase reporter, luminescence, 24 h; series mostly up to 9.22 µM. Summed up:
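Quantitative HTS format; Huh7 Rab9-luciferase reporter cells (1500/well) receive compound 2 h post-plating, incubate 24 h at 37 °C, then get luciferase reagent for 10 min before luminescence reading.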
(In qHTS, concentration-response curves come from the screen itself.)
Take `CC(C)n1c(COc2ccccc2)nc2ccccc21`: the Potency result is “inactive”.
To `O=C(Cc1cccs1)Nc1nnc(C2CC2)s1` belongs “inactive”; to `Cc1cc(NC(=O)CN2C(=O)NC(CCc3ccccc3)C2=O)no1` (stereo not drawn), “inactive”; to `N#Cc1ccc(C2=CC(=O)C[C@H](c3ccc(Cl)cc3)C2)cc1`, “inactive”.
On to `COc1ccc(S(=O)(=O)N2CCOCC2)cc1C(=O)Nc1nc2ccccc2s1`, for which the Potency result is “inactive”.
Regarding `Cc1cccc(C(=O)NCC(=O)OCC(=O)N(C)CC(=O)Nc2ccccc2Cl)c1`, the Potency entry is “inactive”.
As to `COc1cccc(NC(=O)CN(C)C(=O)/C=C/c2cn(-c3ccccc3)nc2-c2cccs2)c1`, the Potency entry is “inactive”.
To `CCCCNC(=O)C(=O)c1ccccc1NC(C)=O` belongs “inactive”.
To `O=C(Nc1ccc(C(F)(F)F)cc1)c1cccc(-n2cnnn2)c1` belongs “inactive”.
As to `O=C(Nc1ccccc1)c1ccccc1NC(=O)C(F)(F)F`, the Potency entry is “inactive”.
To `CC(C)CNS(=O)(=O)c1ccc(C(=O)Nc2ccc3c(c2)OCO3)cc1` belongs “inactive”.
Regarding `O=C(CN1CCN(c2ccccn2)CC1)N1CCc2ccccc21`, the Potency entry is “inactive”.
To `COc1ccc(/C(C)=N/NC(=O)c2ccc3nc[nH]c3c2)cc1` belongs “inactive”; to `Cc1ccccc1C(=O)NC(=S)Nc1ccc(N2CCN(C(=O)c3ccccc3)CC2)cc1`, “inactive”; to `CCCCNC(=O)OCCSCCS(=O)(=O)c1ccc(Cl)cc1`, “inactive”.
Take `c1ccc2cc(CCCc3cc4ccccc4cn3)ncc2c1`: the Potency result is “inactive”.
To `CCN(CC)S(=O)(=O)c1ccc(N2CCOCC2)c(NC(=O)C(C)Oc2ccc(F)cc2)c1` (stereo not drawn) belongs “inactive”; to `CC(C)(CSc1nncn1/N=C/c1ccco1)NS(=O)(=O)c1ccc(Cl)cc1`, “inactive”.
The same measure for `Clc1cccc(N=C2NN=C(c3ccc4c(c3)OCCO4)CS2)c1`: 3.55 µM (active).
To `O=C(Nc1ccc2c(c1)OCCO2)C1CCCC1` belongs “inactive”.
For `CCN(CC)S(=O)(=O)c1ccc(OC)c(NC(=O)CCc2c(C)noc2C)c1`, the Potency result was “inactive”.
For the compound `Cc1ccc(C)c(NC(=O)c2cc(-c3cc(C)cc(C)c3O)n[nH]2)c1`, the Potency entry was “inactive”.
The same measure for `Cc1ccc(C)c(NC(=O)CN(C)C(=O)c2ccc3ncsc3c2)c1`: “inactive”.
To `CCOc1ccccc1/C=N/Nc1nc2ccccc2o1` belongs “inactive”.
To `CC(=O)c1sc(NC(=O)C2=NN(c3ccccc3)C(=O)CC2)nc1C` belongs “inactive”.
For `Cc1ccccc1Nc1nc(-c2cccnc2)cs1`, the Potency is 2 µM (active).
Turning to `O=C(Nc1nc(-c2ccc(-c3ccccc3)cc2)cs1)c1cnccn1`, the Potency entry is “inactive”.
In the case of `COc1ccc2nc(NC(=O)NC3CCCCC3)sc2c1`, the Potency was 2 µM (active).
To `O=C(OCC(=O)N1CCOCC1)c1ccc2ccccc2c1` belongs “inactive”.
`CN(CC(=O)Nc1ccc(Cl)cc1)CC(=O)Nc1cccc2ccccc12`: the Potency result is “inactive”.
To `Cc1cc(O)c(NC(=O)c2ccc(C)c([N+](=O)[O-])c2)cc1C` belongs 2.82 µM (active).
To `Cc1cc(C(=O)NNC(=O)c2ccccc2O)c(C)o1` belongs “inactive”; to `O=C(CN1CCCSc2ccccc21)N1CCN(S(=O)(=O)c2ccccc2)CC1`, “inactive”.
To `Cn1sc(NC(=O)c2ccccc2)nc1=O` belongs “inactive”; to `Cc1ccc(-c2nc(-c3ccncc3)no2)c(C)c1`, 2.51 µM (active).
`Cc1noc(C)c1C(=O)NCC1COc2ccccc2O1` (stereo not drawn): the Potency result was “inactive”.
For `CCCN(CC1CC1)C(=S)NC(=O)c1ccccc1Br`, the Potency entry is “inactive”.
To `COc1ccc(C(=O)Nc2ccc(F)cc2F)cc1` belongs 2.51 µM (active); to `Cc1ccc(NC(=O)CN(C)C(=O)c2cccc(S(=O)(=O)N3CCCC3)c2)cc1`, “inactive”.
Take `COc1cccc(-c2nnc(SCCOc3ccc4c(C)cc(=O)oc4c3)o2)c1`: the Potency result is “inactive”.
In the case of `O=C(Nc1ccccc1)c1ccc2c(c1)OCCCO2`, the Potency was 0.562 µM (active).
In the case of `O=C(/C=C/c1ccc(N2CCOCC2)cc1)c1ccccc1`, the Potency is 4.47 µM (active).
To `CCN(CC)S(=O)(=O)c1ccc(N2CCOCC2)c(NC(=O)c2ccc(=O)n(C)n2)c1` belongs “inactive”.
On to `Cc1ccc(NC(=O)Cn2c(C)csc2=O)cc1`, for which the Potency entry is “inactive”.
The same measure for `CN(CCc1ccccn1)C1CCCN(S(=O)(=O)c2ccccc2Cl)C1` (stereo not drawn): “inactive”; for `O=C(COC(=O)Cn1[nH]c(=O)c2ccccc2c1=O)Nc1ncc(Cl)cc1Cl`: “inactive”; for `CN(C(=O)COc1ncnc2c1cnn2-c1ccccc1)C1CCCCC1`: “inactive”.
For `O=C(Nc1nc2ccccc2s1)c1ccc2c(c1)OCO2`, the Potency is 0.316 µM (active).
The same measure for `C=CCn1c(C)cc(C(=O)CN2C(=O)c3ccccc3C2=O)c1C`: 0.355 µM (active); for `COc1ccccc1-c1sc2ccccc2c1-c1ccc(Br)nc1`: “inactive”.
For the compound `O=C(Nc1ccccc1N1CCOCC1)c1ccncc1`, the Potency entry was “inactive”.
To `CC(=O)c1c(C)[nH]c(C(=O)Nc2cc(S(=O)(=O)N(C)C)ccc2C)c1C` belongs “inactive”; to `CN(Cc1cccnc1)C(=O)c1cc(COc2ccc3ncccc3c2)on1`, “inactive”.
To `CCC(C(=O)N1CCN(S(=O)(=O)c2sc(C(=O)O)c(C)c2C(=O)O)CC1)c1ccccc1` (stereo not drawn) belongs “inactive”; to `c1cnc(Nc2nc(-c3ccc4ccccc4c3)cs2)nc1`, 0.282 µM (active); to `NC(=O)NC(CC(=O)NNC(=O)c1ccccn1)c1ccc(Cl)cc1` (stereo not drawn), “inactive”.
To `O=C(CSCc1ccccc1)N1CCc2ccccc21` belongs 1.78 µM (active).
Regarding `O=C(NC1CCCCCC1)C1CCN(C(=O)c2ccc(Cl)cc2)CC1`, the Potency result is “inactive”.
The same measure for `Cc1nn(CC(=O)Nc2nc3ccccc3s2)c(C)c1[N+](=O)[O-]`: “inactive”; for `CCc1noc(C)c1C(=O)N1CCN(S(=O)(=O)c2cccc(C(F)(F)F)c2)CC1`: “inactive”.
Consider `Cc1nn(Cc2ccccc2)c(C)c1CNC(=O)c1ccc(F)c(S(=O)(=O)N2CCOCC2)c1`, for which the Potency result is “inactive”.
Take `Cc1ccc(Nc2nc(N3CCOCC3)nc(N3CCOCC3)n2)cc1Cl`: the Potency entry is “inactive”.
To `Cc1cc(C)cc(NC(=O)NC2CCN(CC(=O)Nc3cccc(Cl)c3C)CC2)c1` belongs “inactive”.
The same measure for `CN(C(=O)CC1C(=O)NCCN1Cc1ccc2ccccc2c1)C1CCOCC1` (stereo not drawn): “inactive”; for `O=C(Nc1cccc(F)c1)NC1CCCc2ccccc21` (stereo not drawn): “inactive”.
On to `CC(=O)c1sc(N)nc1C`, for which the Potency entry is “inactive”.
With `CC1(C)O[C@@H]2[C@H](O1)[C@@H](COS(=O)(=O)O)O[C@H]2n1ccc(=O)[nH]c1=O`, the Potency entry was “inactive”.
The same measure for `O=C(Nc1ccon1)c1cccc(Cl)c1`: “inactive”; for `COc1cc(/C=N/NC(=O)c2ccc(N3CCCC3=O)cc2)ccc1O`: 3.98 µM (active).
As to `CSCCNC(=O)c1ccc2nc(Cc3ccccc3F)oc2c1`, the Potency was 2.82 µM (active).
The same measure for `CC(C)(C)c1ccc(S(=O)(=O)N2CCN(C(=O)c3ccc4c(c3)C(=O)N(Cc3ccncc3)C4=O)CC2)cc1`: “inactive”.
The same measure for `CCc1ccc(N(CC(=O)NCc2cccnc2)S(=O)(=O)c2ccccc2)cc1`: 3.55 µM (active).
On to `CC1CCCC(C)N1/N=C/c1ccccc1OC(F)F` (stereo not drawn), for which the Potency result was “inactive”.
Take `CC(C)c1ccc(/C=C/C(=O)NNC(=O)c2cccnc2)cc1`: the Potency result is “inactive”.
To `CC(Sc1nnc(C2CC2)n1C1CC1)C(=O)Nc1ccc(C(N)=O)cc1` (stereo not drawn) belongs “inactive”.
To `Cc1ccc(S(=O)(=O)N2CCOCC2)cc1NC(=O)COC(=O)c1cnccn1` belongs “inactive”; to `COC(=O)CSc1nnc(-c2cccnc2)o1`, “inactive”.
To `Cc1ccccc1NC(=O)Cc1nc(COC(=O)c2ccc(C(F)(F)F)cc2)cs1` belongs “inactive”; to `C=CCN1CCN(C(=O)CCCc2ccccc2)CC1`, 0.1 µM (active).
Take `CCOc1ccc(OCC(=O)OC(C)C(=O)NC2CCCCC2C)cc1` (stereo not drawn): the Potency entry was “inactive”.
To `CNS(=O)(=O)c1cccc(C(=O)OCC(=O)N2c3ccccc3NC(=O)C2(C)C)c1` belongs “inactive”; to `O=C(O)c1ccccc1N=N/C(=N/Nc1cc(S(=O)(=O)O)ccc1O)c1ccccc1`, “inactive”.
The same measure for `c1csc(-c2nc(-c3ccncc3)no2)c1`: 2.51 µM (active).
For the compound `COc1ccc([C@H]2CC(=O)C=C(/C=C/c3ccc(Cl)cc3)C2)cc1`, the Potency entry was “inactive”.
The same measure for `O=C(Nc1ccc(C2CC2(Cl)Cl)cc1)c1cccc([N+](=O)[O-])c1` (stereo not drawn): 3.98 µM (active); for `O=C(/C=C/c1ccc(Cl)cc1)Nc1ccc(S(=O)(=O)Nc2ncccn2)cc1`: “inactive”; for `CN(C)C(CNC(=O)c1cccc(C#N)c1)c1ccco1` (stereo not drawn): “inactive”.
The same measure for `COc1ccccc1N1CCN(C(=O)C(=O)N/N=C/c2ccccc2F)CC1`: “inactive”.
The same measure for `COc1ccc2c(c1OC)C(=O)c1ccccc1C2=O`: 3.98 µM (active).
`Oc1c(Br)cccc1/C=N/Nc1c(F)c(F)c(F)c(F)c1F`: the Potency result is “inactive”.
To `Cc1ccc(C(=O)Nc2ncccc2C)cc1S(=O)(=O)N1CCOCC1` belongs “inactive”; to `N#Cc1ccccc1NC(=O)c1cccc(COc2ccc(Cl)cc2Cl)c1`, 0.447 µM (active); to `CC(NC(=O)CSc1nc2c(cc1C#N)CN(C)CC2)c1ccccc1` (stereo not drawn), “inactive”.
As for `COCCn1c(C)cc(C2=NNC(=Nc3ccc(F)cc3)SC2)c1C`, the Potency was 3.55 µM (active).
The same measure for `CC(C)n1ncc2c(C(=O)NCc3ccccc3CN(C)C)cc(C3CC3)nc21`: “inactive”; for `CCOc1ccc(C(=O)CCC(=O)Nc2ccncc2)cc1`: “inactive”; for `O=C(COC(=O)c1c(Cl)cccc1Cl)Nc1cccc(S(=O)(=O)NC2=NCCCCC2)c1`: “inactive”.
To `CCc1nnc(NC(=O)c2cc(S(=O)(=O)N3CCCCC3)ccc2C)s1` belongs “inactive”; to `O=S(=O)(NC1CC1)c1ccc(Cl)cc1`, “inactive”.
To `c1ccc2c(c1)CSc1sccc1C2=C1CCNCC1` belongs “inactive”.
With `O=C(Nc1ccncc1)c1cc2ccccc2o1`, the Potency entry was “inactive”.
For `COc1cc2c(cc1OC)CN(C(C)C(=O)Nc1cccc(S(=O)(=O)N3CCOCC3)c1)CC2` (stereo not drawn), the Potency entry was “inactive”.
To `O=C(Nc1nnc(-c2ccco2)o1)c1ccc(S(=O)(=O)N2CCOCC2)cc1` belongs “inactive”.
In the case of `Cc1cc(C)nc(NC(=O)/C=C/c2ccc(Cl)cc2)n1`, the Potency entry is “inactive”.
To `O=C(CN(c1cc(C(F)(F)F)ccc1Cl)S(=O)(=O)c1ccccc1)NCc1cccnc1` belongs “inactive”; to `Nc1nonc1C(=O)NCCc1ccccc1`, “inactive”.
Regarding `CCn1ccnc1CN(C)C(=O)c1cc(COc2ccc(-n3cncn3)cc2)on1`, the Potency result is “inactive”.
To `COc1ccc(OCc2ccc(-c3nc4ccccc4c(=O)n3N)o2)cc1` belongs 1.26 µM (active).

(Values after PubChem BioAssay AID485297 (National Center for Advancing Translational Sciences (NCATS), 2010).)
